tested on: VDR:RXRa (NR concentration 270 nM, RXRa partner concentration 90 nM); test: PBM binding z-score (relative to random genomic background probes); higher = stronger binding; sequences stand for … in GC…GCGATTGACAGCGTAGAATGAAGG
Protocol: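 Protein-binding microarray (Agilent 4x180K custom design, double-stranded 60-nt probes: 5' GC cap, 34-nt variable region, 24-nt constant primer region; full probe sequence given). Purified or IVT nuclear receptor:RXRα heterodimers (3:1 NR:RXRα, mostly 270:90 nM) or homodimers were incubated for 1 h in PBS with 2% milk and no ligand, then detected with Alexa488 antibodies. Fluorescence from o1-orientation probes (~5 replicates averaged) was converted to z-scores against 500 random hg19 background probes. Variable regions are seed direct-repeat (DR0–DR5) sites, all their single-nucleotide variants and half-site ablations.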

Row | Sequence | PBM binding z-score
1 | TTACAAAGGTGAAGGTCGTTGATCCCTCTGTAGA | 2.19
2 | CGAACTAGGTCATCCAGGACAGTGGATACATTGA | 4.5
3 | GCTATTAGTTGAAAGGGCAGCCGAATGATTCTCG | 0.0527
4 | TCTCGGAGGACACGAAGGGTCAGAGCTCGACATC | 1.91
5 | ACTAGTTGGTCAGCTGAGGTGACACACAATTCGG | 0.731
6 | GCTGCTAGGTGAGGTTGGTCAGCTAACGGGTACG | -0.472
7 | GTACCAAGGTGAATAGGTCGTTGCTGAGTAGGCG | 0.644
8 | TCTCGGAGGACACGAATGGTCAGAGCTCGACATC | -0.0797
9 | CCTTACGGATCAAGGTTATAGCACGGGTGGTACG | 0.474
10 | CAAACTAGGTCACAGAGGTCAAAGTCCGTGCGTA | 8.16
11 | CCAACTGGGCCACGAAAGGTCATTGATTCAGTGA | 4.26
12 | TCTCGGAGGATACGAAGGTCAGAGCTTTCCAGAG | 0.765
13 | CAAACTAGGTCACGAAAGGTCTAAGTCGAATGAC | 3.75
14 | TCTTGTAGATCGACAGGAGGTTAAGAAAGATCGA | 0.501
15 | CCTATTAGGTGACCATAAGGGCAACCGAAGCTCG | 0.646
16 | TTACCAAGGTGAAAGGTGGTTGATGCACGCCTTG | 0.184
17 | CCTACTGGGCCAAGGTCATGGATCAGTCAAAGCA | 3.05
18 | CCTACTGGGCCATTCCGAGGTCATTGATCATATG | 3.86
19 | GCTAGCAGGCCATTTGGGTCGCTCAATGACGGGC | -0.563
20 | AGTCAAAGTTCAGGAGGAGGTAACGTAAAGCACG | 2.89

Row | Sequence | PBM binding z-score
21 | GCTCGCAGGACAAGGTCAGAGCTTTGTCCGTAGA | 0.842
22 | CCGACTGCGGCAAGGTTACCATAACGCACAGCCA | 0.302
23 | ACTAGTTGGTCAGCTGAAGTCACACACAATTCGG | -0.103
24 | TAGCCTAGGTCATGCGGGCCAGTAGAGTGTCGGC | 2.95
25 | GGAACGAGGACATTCGAGTTGATAGCATGGCGAT | 0.922
26 | CCTTACGGGTCAAGGTTCTAGCACGGGTGGTACG | 3.1
27 | TCTATTATTTGATTAGGGCAACCGAAACAGCGGA | 0.857
28 | GTACCAAGGTGAATAGGTCGTTGAGGAGTAGGCG | 0.845
29 | AGTCAAAGATCATCTAGGTAACGTAAGATATGCT | 0.0146
30 | ATAATGAGGTTAAGATCAGGGAAACAGAATACAT | 1.6
31 | CCTAGTTGGGCAAGGTCACACACGCTATAGGTAC | 3.84
32 | GATACAGGGTCAGCTAGAGGCCATAGTATGGAAA | 4.05
33 | ACTCGCAGGCCAAGGGTCACTCAAGATTAGTCCG | 2.89
34 | GCAGACAGGTGAAACGCAGGTCACTCAGGGTGGC | 2.28
35 | ATCGAAAGGTCGAAGCTGAGTATACCCACCCGAA | 2.47
36 | TCATATAGGTAAAGGTGAAGGTCGAACGATATGA | 1.63
37 | ACTTACGGGTCAACCAGGTTATAGCACGCGTATA | 6.72
38 | CCAGACAGGTGAAAGGTATCTCAGTCTGGTACGC | 0.0976
39 | GTACCGAGGTGAATAGGTCGTTGATGAGTAGGCG | 1.14
40 | CGTCCAAGGTCAGAGAGGTCAGTGAGTGCCGAGT | 7.44
